What all share (assay): qHTS profiling for inhibitors of Plasmodium falciparum proliferation (AID 504749); also: nearly all actives have a fitted effect of over 60% in size
Common to all, as to conditions: P. falciparum in erythrocytes, SYBR Green DNA, 72 h; series mostly up to 28.7 µM
Background: In qHTS, concentration-response curves come from the screen itself.

One test has as its system CP247. A digest of the protocol: (§1)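 P. falciparum-infected erythrocytes (0.3% parasitemia, 2.5% hematocrit) incubated with compound 72 h at 37 C, 5% CO2. Parasite DNA detected by SYBR Green after lysis, overnight at room temperature; normalised to 0.29 uM artemisinin and DMSO.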
Another test has as its system CP250. A digest of the protocol: as §1
The next test has as its system CP252. The gist of the method: as §1
In a further test the test system is CP256. A digest of the protocol:
as §1

A further test relates to CP260. A digest of the protocol: as §1
Another test deals with CP262. The gist of the method: as §1
The subject of another test is CP265. The gist of the method:
as §1

The test system of the next test is CP266. A digest of the protocol:
as §1

Another test deals with CP268. The gist of the method:
as §1

The subject of a further test is CP269. The gist of the method:
as §1

For the next test, the system named is CP286. The gist of the method: as §1
In a further test the test system is CP291. The gist of the method: as §1
Another test deals with CP297. The gist of the method:
as §1

The subject of the next test is CP305. A digest of the protocol: as §1
The next test deals with CP315. A digest of the protocol:
as §1

For a further test, the system named is CP325. A digest of the protocol: as §1
The next test concerns CP329. A digest of the protocol:
as §1

For the next test, the system named is CP335. The gist of the method:
as §1

A further test has as its system DFO2036. The gist of the method: as §1
Another test has as its system DIV14. The gist of the method:
as §1

Molecules are shown by their SMILES. Results filed as inconclusive are left out. The source made the active and inactive calls. Calls follow the shape of the dose curve; as a rule, active = well fitted inhibition curve with a large enough effect; inconclusive = small, poorly fitted or top-dose-only effect; inactive = flat fitted curve, though single readings scatter.
Potency is read from the fitted curve at half-maximal effect.

Turning to `O=C(Nc1ccc([N+](=O)[O-])cc1)Nc1ccc([N+](=O)[O-])cc1`, the Potency result with CP247, with CP250, with CP252, in the test on CP256, with CP262 and with CP265 was “inactive” throughout. Besides, the Potency entry with CP266, in the test on CP268, in the test with CP269, in the test with CP291, with CP297 and in the test with CP305 was “inactive” in each case. The Potency result in the test on CP315, in the test on CP325, in the test on CP329 and in the test on DFO2036 was “inactive” each time. Besides, the Potency in the test with CP260 is 3.55 µM (active); with CP286 it was 3.16 µM (active); in the test with CP335, 4.78 µM (active).
Take `CC(=O)Nc1ccc(OCC(O)CNC(C)C)cc1` (stereo not drawn): the Potency result in the test on CP247, with CP250, with CP252, with CP256, in the test on CP260 and with CP262 was “inactive” each time. Moreover, the Potency result with CP265, in the test on CP266, in the test on CP268, with CP269, in the test on CP286 and with CP291 was “inactive” each time. The Potency entry in the test on CP297, with CP305, in the test on CP315, in the test with CP325, in the test with CP329 and in the test with CP335 was “inactive” each time. Further, the Potency entry in the test on DFO2036 and with DIV14 was “inactive” each time.
For `CCCCC(CC)COC(=O)c1ccc(N(C)C)cc1` (stereo not drawn), the Potency result with CP247, in the test on CP250, with CP252, with CP256, in the test on CP260 and in the test with CP262 was “inactive” in each case. Also, the Potency entry in the test on CP265, in the test with CP266, in the test on CP268, in the test on CP269, in the test on CP286 and with CP291 was “inactive” each time. For the same compound, the Potency entry in the test on CP297, in the test on CP305, in the test on CP315, with CP325, with CP329 and in the test with CP335 was “inactive” throughout. For the same compound, in the test on DFO2036, the Potency result is “inactive”.
For the compound `CCc1oc2ccccc2c1C(=O)c1cc(Br)c(O)c(Br)c1`, the Potency result with CP247, with CP250, with CP252, in the test with CP256, with CP260 and in the test with CP262 was “inactive” throughout. In addition, the Potency entry with CP265, in the test with CP266, in the test with CP268, in the test with CP269, in the test with CP286 and in the test with CP291 was “inactive” in each case. Also, the Potency entry in the test on CP297, in the test on CP305, in the test with CP315, in the test on CP325, in the test on CP329 and with CP335 was “inactive” each time. Besides, the Potency entry in the test with DFO2036 and in the test on DIV14 was “inactive” in each case.
On to `CC(=O)Nc1ccc(S(=O)(=O)Nc2ccc([N+](=O)[O-])cc2)cc1`, for which the Potency result in the test with CP247, with CP250, in the test on CP252, in the test on CP256, in the test with CP260 and in the test on CP262 was “inactive” each time. Also, the Potency result in the test with CP265, in the test with CP266, in the test with CP268, in the test with CP269, with CP286 and with CP291 was “inactive” each time. Moreover, the Potency result with CP297, with CP305, in the test on CP315, in the test on CP325, with CP329 and in the test on CP335 was “inactive” throughout. Further, the Potency entry in the test with DFO2036 and in the test with DIV14 was “inactive” in each case.
As to `C=C[C@@]1(C)CC(=O)[C@]2(O)[C@@]3(C)[C@@H](O)CCC(C)(C)[C@@H]3[C@H](O)[C@H](OC(C)=O)[C@@]2(C)O1`, the Potency entry in the test with CP247, with CP250, with CP252, with CP256, with CP260 and in the test with CP262 was “inactive” each time. For the same compound, the Potency result in the test with CP265, in the test on CP266, in the test with CP268, with CP269, in the test on CP286 and in the test on CP291 was “inactive” each time. For the same compound, the Potency entry in the test on CP297, with CP305, with CP315, in the test on CP325, in the test with CP329 and in the test on CP335 was “inactive” in each case. The Potency result in the test on DFO2036 and in the test on DIV14 was “inactive” in each case.
`COc1ccc(-c2cc(C(F)F)nn2-c2ccc(S(N)(=O)=O)cc2)cc1F`: the Potency result in the test with CP247, with CP250, with CP252, in the test with CP256, in the test on CP260 and in the test on CP262 was “inactive” in each case. Moreover, the Potency result in the test with CP265, in the test with CP266, in the test with CP268, with CP269, with CP286 and in the test on CP291 was “inactive” each time. Besides, the Potency entry in the test on CP297, in the test on CP305, in the test with CP315, in the test with CP325, in the test with CP329 and in the test on CP335 was “inactive” each time. Moreover, the Potency entry in the test with DFO2036 and in the test with DIV14 was “inactive” each time.
As for `COc1cc(NS(=O)(=O)c2ccc(N)cc2)ncn1`, the Potency result with CP247, in the test with CP250, with CP252, in the test with CP256, in the test on CP260 and in the test with CP262 was “inactive” in each case. The Potency entry in the test on CP265, in the test on CP266, with CP268, with CP269, with CP286 and in the test with CP291 was “inactive” throughout. Also, the Potency entry in the test with CP297, in the test with CP305, in the test on CP315, with CP325, in the test on CP329 and in the test with CP335 was “inactive” throughout. The Potency result in the test on DFO2036 and with DIV14 was “inactive” throughout.
For the compound `NS(=O)(=O)Cc1noc2ccccc12`, the Potency entry in the test on CP247, with CP250, in the test with CP252, in the test on CP256, in the test on CP260 and in the test on CP262 was “inactive” throughout. The Potency entry in the test with CP265, in the test on CP266, in the test on CP268, in the test on CP269, in the test on CP286 and in the test on CP291 was “inactive” in each case. Also, the Potency entry in the test with CP297, in the test with CP305, in the test with CP315, in the test with CP325, in the test with CP329 and with CP335 was “inactive” each time. Besides, the Potency entry with DFO2036 and with DIV14 was “inactive” each time.
Consider `CCCCCCCCCCCCCC[N+](C)(C)Cc1ccccc1`, for which the Potency in the test on CP247 is 5.62 µM (active); with CP250 it was 11.2 µM (active); in the test on CP252 it was 7.94 µM (active); with CP256, 7.94 µM (active); in the test with CP260, 5.01 µM (active); in the test on CP262, 4.26 µM (active). The Potency in the test with CP265 was 8.91 µM (active); in the test on CP266 it was 10.7 µM (active); in the test on CP268, 6.75 µM (active); with CP269, 4.78 µM (active); with CP286, 3.16 µM (active); with CP291, 4.78 µM (active). For the same compound, the Potency was 5.36 µM (active) in the test with CP297; 5.36 µM (active) in the test with CP305; 10.7 µM (active) in the test with CP315; 5.36 µM (active) with CP325; 4.78 µM (active) in the test with CP329; 4.78 µM (active) in the test on CP335. Moreover, the Potency was 7.94 µM (active) with DFO2036 and 4.78 µM (active) with DIV14.
As to `CCc1oc2ccccc2c1C(=O)c1cc(I)c(O)c(I)c1`, the Potency entry in the test with CP247, with CP250, in the test with CP252, in the test on CP256, in the test with CP260 and in the test on CP262 was “inactive” each time. Also, the Potency result in the test on CP265, with CP266, in the test on CP268, with CP269, with CP286 and in the test on CP291 was “inactive” each time. For the same compound, the Potency result in the test on CP297, in the test with CP305, with CP315, in the test on CP325, in the test with CP329 and in the test with CP335 was “inactive” each time. Moreover, the Potency entry in the test with DFO2036 and in the test with DIV14 was “inactive” throughout.
In the case of `CC(=O)NO`, the Potency result in the test on CP247, in the test with CP250, with CP252, with CP256, in the test with CP260 and in the test on CP262 was “inactive” each time. Moreover, the Potency result with CP265, in the test on CP266, in the test on CP268, in the test with CP269, in the test on CP286 and with CP291 was “inactive” each time. Moreover, the Potency entry in the test on CP297, with CP305, with CP315, in the test with CP325, in the test on CP329 and in the test with CP335 was “inactive” in each case. The Potency result in the test on DFO2036 and in the test with DIV14 was “inactive” each time.
As to `CCN1/C(=C/C=C/c2sc3ccccc3[n+]2CC)Sc2ccccc21`, the Potency in the test with CP247 is 0.251 µM (active); in the test on CP250, 0.178 µM (active); in the test with CP252, 0.141 µM (active); in the test on CP256, 0.1 µM (active); in the test on CP260, 0.158 µM (active); in the test on CP262 it was 0.19 µM (active). The Potency in the test with CP265 was 0.224 µM (active); in the test on CP266, 0.675 µM (active); in the test on CP268, 0.536 µM (active); in the test on CP269, 0.379 µM (active); in the test on CP286, 0.0501 µM (active); in the test with CP291, 0.379 µM (active). Moreover, the Potency in the test on CP297 was 0.849 µM (active); with CP305, 0.19 µM (active); with CP315, 0.757 µM (active); with CP325 it was 0.601 µM (active); in the test on CP329 it was 0.426 µM (active); in the test with CP335 it was 0.107 µM (active). The Potency with DFO2036 was 0.1 µM (active); in the test on DIV14 it was 0.478 µM (active).
Consider `CC(C)Cn1cnc2c1c(=O)n(C)c(=O)n2C`, for which the Potency entry in the test with CP247, with CP250, in the test with CP252, in the test on CP256, in the test on CP260 and with CP262 was “inactive” each time. In addition, the Potency entry with CP265, in the test on CP266, in the test with CP268, in the test with CP269, with CP286 and with CP291 was “inactive” in each case. Also, the Potency result with CP297, with CP305, in the test on CP315, in the test with CP325, in the test on CP329 and with CP335 was “inactive” each time. The Potency result in the test with DFO2036 and with DIV14 was “inactive” each time.

Source of the values: PubChem BioAssay (NCATS).
